The list is not random: actives were taken first. Their share in the collection is about 5.7%.
rCAG RNA binder – molecules binding r(CAG) RNA repeats. r(CAG) RNA repeat, TO-PRO-1 dye displacement fluorescence. inhibition, % at 3 µM. 370,000 compounds, 1.3% hits;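 active means inhibition above the plate cutoff, the mean of all test compounds on that plate plus 3 SD, cut at about 35% in these data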;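 further: 0% = DMSO alone and 100% = 100 µM mitoxantrone as full dye displacement; higher means more dye released from RNA so lower well fluorescence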
GRIN3A LBD mod – modulators (binders) of human NR3A ligand-binding domain; NR3A LBD differential scanning fluorimetry, Tm shift; 0% = protein alone, 100% = glycine-bound protein; Tm shift relative to glycine control, % at 25 µM; 340,000 compounds, 2.5% hits; AID 1259313;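 active means melting temperature shift of at least 10% of the positive control shift, at one fixed dose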
MPTP block – inhibitors of mitochondrial permeability transition pore | isolated mouse mitochondria, Ca2+ swelling absorbance, 30 min | inhibition, % at 10 µM | 360,000 compounds, 1.4% hits;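 active means inhibition of 50% or more, scaled per plate between neutral and stimulator controls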;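 further: 0% = DMSO wells given calcium and 100% = 1 mM EGTA wells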
Myeloid diff MLP – compounds promoting myeloid differentiation; 360,000 compounds, 1% hits; ER-HoxA9 myeloid progenitors, lysozyme-GFP differentiation, flow cytometry; calls only at 10 µM;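 active means normalized GFP-positive differentiation at or above the plate's own cutoff, the solvent-only control mean plus 3 SD; inconclusive means no clear call, values can overlap the other calls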;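 further: cells exposed to compound for four days before flow analysis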
FAS-TE inh – inhibitors of human fatty acid synthase thioesterase domain | recombinant FAS-TE, OMFH fluorogenic substrate, fluorescence endpoint | inhibition, % at 15 µM | 360,000 compounds, 0.67% hits | AID 602261;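 active means compounds whose normalised, plate-corrected inhibition of enzyme fluorescence in the single-dose primary screen is 50% or more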;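 further: 0% = DMSO with enzyme and 100% = substrate without enzyme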
MPTP counter – membrane potential counter-screen of mitochondrial pore inhibitors; shares compounds with MPTP block; isolated mitochondria, Rhodamine 123 fluorescence; inhibition, % at 10 µM; 5,000 compounds, 78% hits; AID 624504; in the data active means inhibition above about 22%;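 further: 0% = DMSO vehicle and 100% = positive control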
MPTP swell DR – MPTP inhibition, dose response swelling confirmation | shares compounds with MPTP block | AID 651561 | isolated mitochondria swelling, absorbance | 780 compounds, 58% hits | IC50, µM; in the data active means IC50 below about 20 µM
MPTP counter DR – counter-screen for mitochondrial permeability transition pore inhibitors, dose response. 780 compounds, 49% hits. shares compounds with MPTP block. isolated mitochondria counterscreen, fluorescence read-out. AID 651564. IC50, µM; in the data active means IC50 below about 80 µM
* hit, by the source's call; i = inactive; ? = inconclusive; / = no result shown; + = active, no number.

SMILES | rCAG RNA binder | GRIN3A LBD mod | MPTP block | Myeloid diff MLP | FAS-TE inh | MPTP counter | others
CCOC(=O)C1(CCc2ccccc2)CCN(Cc2c(O)cccc2OC)CC1 | -10 | -3 | 62* | i | -54 | 88*
CCCCCCC(=O)Nc1ccc(S(=O)(=O)Nc2onc(C)c2C)cc1 | 18 | -1 | 2 | i | -4 | /
Clc1c(Cl)c(Cl)c2n[nH]nc2c1Cl | 15 | -3 | 72* | i | -2 | 77*
Cc1cccc(C(=O)NC(=S)NNC(=O)c2ccccc2Cl)c1 | 9 | -3 | 85* | i | -6 | -7
Cc1cc(NC(=O)Nc2ccccc2F)ccc1Br | 10 | 26* | 84* | i | 8 | 91*
C#CCNC(=O)C1=C[C@H](c2csc3ccccc23)[C@@H](CCCO)[C@H](OCC)O1 | 7 | -3 | -1 | i | -11 | /
CC(C)(C)CC(C)(C)c1ccc(O)c(Cc2ccc(Cl)cc2Cl)c1 | 2 | 12* | 95* | i | 31 | 5 | MPTP swell DR=i;MPTP counter DR=6.4*
COc1ccc(CCN2C(=O)CSC2=Nc2ccc(C(C)C)cc2)cc1OC | -4 | -1 | 90* | + | 44 | 94*
CC(NC(=S)Nc1cccc(C(F)(F)F)c1)C(C)(C)C (stereo not drawn) | -3 | 3 | 94* | / | 21 | 95*
O=C(CN1CCCCCC1)N/N=C/c1cccc(Cl)c1Cl | 0 | -1 | -2 | i | -9 | /
N#CC1(C#N)CC(C=O)=C(N)C1(C#N)CC(=O)C12CC3CC(CC(C3)C1)C2 (stereo not drawn) | 31 | 2 | 73* | i | -95 | 55*
CC(=O)c1ccc(NC(=S)NC2CCCC(C)C2C)cc1 (stereo not drawn) | 8 | -22 | 71* | i | 12 | 75*
COC(=O)[C@]12C[C@H](CC(=O)NCc3ccc(C)o3)C(=O)N(Cc3ccccc3)C1=C[C@H](C(C)C)O[C@@H]2C1CC1 | 1 | / | / | / | / | /
Cc1ccc(NC(=O)C(C)c2cccc(C(=O)c3ccccc3)c2)cc1O (stereo not drawn) | 7 | -2 | 96* | i | 7 | 84*
Cc1ccccc1C1C(C#N)=C2N=C(N)c3ccccc3N2C2=C1C(=O)CCC2 (stereo not drawn) | 0 | -1 | 2 | i | 5 | /
Cc1onc(-c2ccccc2)c1C(=O)NNC(=S)NC(=O)/C=C/c1ccccc1 | 12 | -8 | 93* | i | 7 | 5
O=C(Nc1cccc(Br)c1)c1ccc(CSc2ccccc2)cc1 | 0 | 30* | 67* | i | 31 | 77*
CCOC(=O)c1ccccc1NC(=O)COC(=O)CN1C(=O)C2CC=CCC2C1=O (stereo not drawn) | -5 | -1 | 0 | i | 2 | /
CC(C)CN(CC(C)C)C(=O)CSc1nc2cccnc2n1C | 2 | / | / | / | / | /
CCCCN1CC(COCc2ccccc2)Oc2cccc(NCc3cc(OC)c(OC)c(OC)c3)c2S1(=O)=O (stereo not drawn) | 8 | / | / | / | / | /
O=C(NCc1ccco1)c1cc(-c2ccc(F)cc2)on1 | 2 | -1 | 0 | i | -8 | /
O=C(CCCc1ccccc1)N=C1SC2CS(=O)(=O)CC2N1c1ccccc1F (stereo not drawn) | -2 | -6 | -1 | i | 5 | /
O=C(NNC(=O)c1cc(-c2cccnc2)nc2ccccc12)Nc1ccc(Cl)cc1 | 23 | 26* | 86* | i | 18 | 86*
Cc1ccc(Cl)cc1N1CCN(C(=O)CSc2nnc3n2C(C)(C)Cc2ccccc2-3)CC1 | -2 | -2 | 94* | i | 20 | 90*
Cn1nc(-c2ccccc2)cc1NC(=O)c1ccccc1 | 0 | -1 | 0 | i | 1 | /
SMILES | rCAG RNA binder | GRIN3A LBD mod | MPTP block | Myeloid diff MLP | FAS-TE inh | MPTP counter | others
OC(c1ccc(F)cc1)c1nc(-c2ccncc2)cs1 (stereo not drawn) | 0 | / | 65* | i | 1 | 57*
CN(C)C(CNC(=O)c1cc(S(=O)(=O)N(C)Cc2ccccc2)ccc1Cl)c1ccco1 (stereo not drawn) | -7 | 1 | 68* | i | -4 | 70*
CCCOc1ccc(CSc2nc3ccccc3[nH]2)cc1 | 3 | -5 | 98* | i | 17 | 92*
O=C(NCCN1CCOCC1)C(=O)NCC1OCCCN1S(=O)(=O)c1cc(F)ccc1F (stereo not drawn) | -1 | 0 | 0 | i | -4 | /
Cc1cnc(C(=O)N2CCN(S(=O)(=O)c3cc(C(F)(F)F)cc(C(F)(F)F)c3)CC2)cn1 | 0 | -3 | 88* | i | -5 | 105*
COC(=O)[C@H](C)N(CCc1cn(Cc2ccccc2)nn1)S(=O)(=O)c1ccccc1Br | 5 | / | / | / | / | /
COC(=O)CC1N(S(=O)(=O)c2ccc(C)cc2)c2ccccc2C1(C(=O)OC)C(=O)OC (stereo not drawn) | -2 | / | 1 | i | / | /
C[C@@H]1OC(C2CCCCC2)N(C)[C@H]2C[C@H]3c4cc(-c5ccc6c(c5)OCO6)ccc4CCN3C[C@@H]12 (stereo partly drawn) | 9 | / | / | / | / | /
CCCc1c(C(=O)N/N=C/c2sccc2C)nnn1-c1nonc1N | 0 | 2 | 0 | i | -8 | /
Cc1noc(C)c1C(=O)N1CCC(n2nnc3ncccc32)CC1 | 0 | / | / | / | / | /
Cc1c(-n2cc(C(=O)c3cc(Br)ccc3O)cc(C#N)c2=O)c(=O)n(-c2ccccc2)n1C | 9 | -3 | -1 | i | -1 | /
CC(C)(C)c1ccc(C(=O)Nc2cccc([N+](=O)[O-])c2)cc1 | 3 | -10 | 95* | i | 46 | 85*
O=C(CCCCCn1c(=S)[nH]c2cc3c(cc2c1=O)OCO3)N1CCN(c2ccccc2)CC1 | 2 | 2 | 1 | i | -5 | /
COC(=O)[C@]12C[C@H](CC(=O)N3CCN(C(=O)C4CC4)CC3)C(=O)N(Cc3ccc(Cl)cc3Cl)C1=C[C@H](C1CCCC1)O[C@@H]2C | 9 | / | / | / | / | /
COc1cccc(/C=N/NC(=O)C(=O)N/N=C/c2cccc(OC)c2O)c1O | 2 | 1 | 1 | i | 5 | /
COc1ccccc1NS(=O)(=O)c1ccc(O)c(C(=O)OCc2cccc([N+](=O)[O-])c2)c1 | 12 | -4 | 2 | i | 23 | /
CCCCc1ccc(NC(=S)NCc2ccc(OC)cc2)cc1 | -2 | 0 | 57* | i | 32 | 75*
c1ccc(CNc2nc(NCCc3ccncc3)c3sccc3n2)cc1 | 1 | / | 4 | i | -1 | /
Cc1ccc(-c2nc(CSc3nc4ccccc4c(=O)n3C)cs2)cc1 | 2 | -2 | 100* | i | 19 | 45*
O=C(CCc1nc2ccccc2c(=O)[nH]1)N1CCN(C/C=C/c2ccccc2)CC1 | 0 | -4 | 68* | i | -2 | 49*
O=S(=O)(c1ccc(Br)s1)N1CCN(c2ccnc3cc(Cl)ccc23)CC1 | 8 | 1 | 65* | i | 46 | 36*

Screening data as filed in PubChem BioAssay.
